# Measured values: PubChem BioAssay AID449762 (Southern Research Specialized Biocontainment Screening …, 2010)
# Hit rate of the full screen: of about 330,000 compounds, about 1,900 (0.58%) were called active. About 4% were inconclusive and are not listed. A selection follows. Entries with a potency or affinity are not part of this list. A number with no mark means an inactive call. No stated cut-off is given here; in the data, inconclusive means inhibition above about 70% without an active follow-up result; inactive means below that.
# Assay: M. tuberculosis growth inhibition, HTS (AID 449762);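 further: bacterial growth assessed after seven days of incubation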
# Settings: M. tuberculosis H37Rv growth inhibition, 7H9 media; at 25 µM; hits give high values
row,SMILES,inhibition [%]
1,O=C(COC(=O)c1ccc(Cl)nc1)NNC(=O)c1ccc(Cl)cc1,5.61
2,O=C(NCCC1=CCCCC1)c1cc(S(=O)(=O)N2CCOCC2)c(Cl)cc1Cl,2.93
3,CCc1ccccc1N(CC(=O)NCC1CCCO1)C(=O)CCC(=O)Nc1cc(C)on1 (stereo not given),-3.22
4,COc1ccc(OC)c(S(=O)(=O)N2CCC(C(=O)Nc3cc(C)ccc3C)CC2)c1,-10.6
5,Cc1ccccc1C1C(C#N)=C2N=C(N)c3ccccc3N2C2=C1C(=O)CCC2 (stereo not given),6.31
6,CCOC(=O)/C(=N\Nc1ccccc1)c1csc(Nc2ccc(C)cc2)n1,7.86
7,CCOC(=O)/C(=N\Nc1ccc(C(C)=O)cc1)c1csc(Nc2ccccc2)n1,-1.99
8,Cc1ccc(NC(=O)CN(C)C(=O)c2ccc3[nH]c4c(c3c2)CC(C)CC4)cc1 (stereo not given),-5.07
9,O=C(OCc1ccc(Cl)cc1)c1cnccn1,31.1
10,O=C(c1ccccc1)c1ccc(COC(=O)c2cnccn2)cc1,18
11,COC(=O)CN(c1cccc(OC)c1)S(C)(=O)=O,1.45
12,CCOC(=O)c1sc2ncnc(NCc3ccco3)c2c1C,0.46
13,CN(C)C(CNc1ncnc2sccc12)c1cccs1 (stereo not given),-3.95
14,NC(=O)c1ccsc1NC(=O)COC(=O)Cc1c[nH]c2ccccc12,2.86
15,COc1ccc(/C=C2/SC(=O)N(CCNC(=O)CC(NC(C)=O)c3ccccc3)C2=O)cc1 (stereo not given),-1.58
16,Cc1ccc(CC(=O)Nc2ccc(Cl)cn2)cc1,3.62
17,Cc1ccc(NC(=O)Cc2ccc(Cl)cc2)nc1,11.2
18,O=C(c1ccc(Cl)cc1)N1N=CCC1(O)c1ccc(Cl)cc1 (stereo not given),2.13
19,C[C@H](NC(=O)c1[nH]cnc1C(=O)Nc1ccon1)c1ccccc1,-0.305
20,O=C(OCC(=O)N1CCN(C(=O)c2ccco2)CC1)c1cc(-c2ccc(Cl)c(Cl)c2Cl)nc2ccccc12,4.98

row,SMILES,inhibition [%]
1,O=C(OCC(=O)N1CCN(C(=O)c2ccco2)CC1)c1cc(-c2ccco2)nc2ccccc12,6.06
2,COc1ccc(CN(C)C(=O)C(Cc2ccccc2)NC(=O)c2ccccc2)c(OC)c1 (stereo not given),0.87
3,COc1cc(CN2CCC(n3nccc3NC(=O)CCCc3ccccc3)CC2)ccc1F,-1.97
4,CC1CCC/C(=N\NC(=O)Nc2ccccc2)C1 (stereo not given),-3.97
5,CCC(C)(C)C1CCC(=NNC(=S)Nc2ccccc2)CC1 (stereo not given),6.86
6,CCN(CC(=O)NCc1ccc(Cl)cc1)C(=O)c1ccc(S(=O)(=O)N(C)C)cc1,-8.9
7,Cc1ccc(N=C2C(=S)N(c3ccc(C)cc3)C(=N)N2/N=C/c2ccc(Cl)cc2)cc1,-4.74
8,N=C1N(/N=C/c2ccccc2)C(=Nc2ccccc2)C(=S)N1c1ccccc1,-15.3
9,CNC(=O)CSCc1cnn(-c2ccccc2)c1-n1cccc1,-0.17
10,Nc1ccc(S(=O)(=O)N2CCCC2C(=O)O)cc1 (stereo not given),-7.07
11,Nc1nonc1C(=O)NCCNCc1cc(Br)ccc1OCc1ccccc1F,14.5
12,Nc1nonc1C(=O)NCCNCc1ccccc1OCc1ccccc1F,2.36
13,COc1ccc(N(CC(=O)NC2CC3CCC2C3)S(=O)(=O)c2ccc(C)c([N+](=O)[O-])c2)cc1 (stereo not given),2.1
14,O=C(COc1ccc(-n2ccnc2)cc1)Nc1cccc(Cl)c1,-3.44
15,COc1cc(NC(=O)COc2ccc(-n3ccnc3)cc2)cc(OC)c1,38.6
16,Cc1ccc(C(=O)N2CCN(c3ccc([N+](=O)[O-])c(NCc4cccnc4)c3)CC2)cc1,0.99
17,COc1cc(/C=c2\s/c(=C\C(=O)C(C)(C)C)[nH]c2=O)cc(OC)c1OC,69
18,CC(C)(C)C(=O)/C=c1\[nH]c(=O)/c(=C\c2ccccc2F)s1,48.4
19,O=C(Nc1c(C(=O)NCc2ccco2)cnn1-c1ccccc1)c1ccc(F)cc1,3.13
20,COc1ccc(C(=O)Nc2nnc(S(=O)(=O)Cc3ccccc3)s2)cc1,8.58

row,SMILES,inhibition [%]
1,O=C(N/N=C/c1ccccc1)C(=O)N/N=C/c1ccccc1,2.46
2,O=C(CC1CCCC1)N1CCN(S(=O)(=O)c2ccc(F)cc2)CC1,-4.71
3,COC(=O)c1ccccc1NC(=O)COC(=O)CSc1nnc(N)s1,0.97
4,CC(C)(C)OC(=O)NCCCCCNC(=O)c1[nH]cnc1C(=O)Nc1ccon1,-5.82
5,COc1ccc(NC(=O)NCc2cccnc2)cc1OC,-5.2
6,COC(=O)Cn1nc(-c2ccccc2)c2ccccc2c1=O,65.5
7,COC(=O)Cn1nc(-c2ccccc2)c2ccccc21,31.4
8,Cc1ccccc1C(=O)N1CCC(C(=O)N(CC(C)C)c2c(N)n(CC(C)C)c(=O)[nH]c2=O)CC1,-6.17
9,COC(=O)[C@H](CCSC)NC(=O)NCc1cccs1,-7.69
10,Cc1cccc(NC(=O)C2CCN(c3nccc(C)n3)CC2)c1,3.71
11,Cc1cc(C)nc(N2CCC(C(=O)Nc3cccc(C(F)(F)F)c3)CC2)n1,-14.2
12,CCOC(=O)c1cn(CC)c2cc(Cl)c([N+](=O)[O-])cc2c1=O,9.8
13,CCCN1CCN(C2CCCCC2NS(=O)(=O)c2ccccc2)CC1 (stereo not given),-5.87
14,OC(COC(c1ccc(F)cc1)c1ccc(F)cc1)CN1CCc2ccccc2C1 (stereo not given),28.2
15,OC(COC(c1ccccc1)c1ccccc1)CN1CCc2ccccc2C1 (stereo not given),4.67
16,CCOc1ccc(Oc2nc(NCC(C)C)nc(N(C)C)n2)nn1,-2.04
17,COC(=O)Cn1c(=O)oc2ccc(C)cc21,-1.52
18,COc1cc(NC(=O)CCc2c(C)nc3nc(C)nn3c2C)cc(OC)c1,2.33
19,COC(=O)c1ncccc1SC,-6.32
20,COC(=O)c1sccc1NC(=O)CSc1cccc(Cl)c1Cl,11
